The results in this text go back to PubChem BioAssay (Tox21).

SMILES strings stand for the structures. Inconclusive results are not listed. Active and inactive are the calls of the source. Unless noted, calls follow the shape of the full dose curve.

The nature of experiment [1]: Nuclear factor erythroid 2-related factor 2/antioxidant responsive element (Nrf2/ARE) small molecule agonists: qHTS cell viability counter screen in human keratinocytes (AID 1919968; active = well fitted cell-killing curve with a large enough effect in the repeat runs; also: nearly all actives have a fitted effect of over 55% in size). In a few lines:
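Fluorescence read-out from CellTiter-Fluor after 1 h at 37 C. Wells held HaCaT-derived ARE-luciferase reporter cells (1,500/well) treated 23 h with DMSO-dissolved compounds. Run in the same wells as the luciferase agonist read.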
Background: qHTS replaces the single test concentration by a dilution series.

Experiment [2] in a line: Nuclear factor erythroid 2-related factor 2/antioxidant responsive element (Nrf2/ARE) small molecule agonists: luciferase reporter gene qHTS assay in human keratinocytes (AID 1919969). Also: nearly all actives have a fitted effect of over 35% in size. Also: potency is read from the fitted curve at half-maximal effect. On the technique in general: A reporter such as luciferase makes a cellular process visible.
Experiment [3] deals with Gonadotropin-releasing hormone receptor (Homo sapiens) (UniProt P30968). Kind of experiment: Human gonadotropin-releasing hormone receptor (GnRHR) small molecule agonists, calcium flux assay in GnRHR-HEK293 cells (AID 1920063). Also: nearly all actives have a fitted effect of over 35% in size. In a few lines:
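Calcium-dye fluorescence, Ex/Em=480/540, recorded every 1 sec over 3 min after compound addition to GnRHR-HEK293 cells. Cells had been seeded 18 hours earlier and dye-loaded for 1 hour at 37 C. Fifteen concentrations, triplicates.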

Experiment [4] in a line: G protein-coupled receptor (GPCR) small molecule agonists, calcium flux assay: HEK293 wild type cell line counter screen (AID 1920065). Put shortly: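 Agonist mode; 18 h seeding at 37 C, 1 h dye load at 37 C; compounds pinned from DMSO, ATP as positive control; kinetic fluorescence 480/540 nm, 3 min, 1 s reads; 15 concentrations, triplicate.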
(In general: Calcium assays in cells follow changes in intracellular calcium, usually with a dye or a luminescent sensor.)

Experiment [5] in a line: p53 small molecule agonists, cell-based qHTS assay with human liver microsomes (AID 1963577).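 Also: p53 response element beta-lactamase reporter cells with liver microsomes plus NADPH.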 In a few lines:
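HLM-supplemented p53RE-bla reporter assay: 16 h compound exposure at 37 C, microsomes and NADPH each 0.5 mg/mL final, read by fluorescence intensity.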

The nature of experiment [6]: p53 small molecule agonists, cell-based qHTS assay with rat liver microsomes (AID 1963578). In a few lines: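 Quantitative HTS of the Tox21 10K library: p53RE-bla cells, rat liver microsomes plus NADPH at 0.5 mg/mL final each, 16 h at 37 C, beta-lactamase fluorescence detection.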
A short description of experiment [7]: p53 small molecule agonists, cell-based qHTS assay with human liver microsomes: qHTS cell viability counter screen (AID 1963579). Also: nearly all actives have a fitted effect of over 45% in size. Put shortly: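 Viability of p53RE-bla cells is measured as CellTiter-Glo luminescence following a 16 h, 37 C incubation with compound, liver microsomes from human donors and NADPH.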
The nature of experiment [8]: p53 small molecule agonists, cell-based qHTS assay with rat liver microsomes: qHTS cell viability counter screen (AID 1963580). Also: nearly all actives have a fitted effect of over 45% in size. In a few lines:
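Rat liver microsome (0.5 mg/mL final) and NADPH (0.5 mg/mL final) co-incubation with compounds for 16 h at 37 C on HCT-116 p53RE-bla cells; cytotoxicity taken from intracellular ATP luminescence.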

Experiment [9] in a line: p53 small molecule agonists, cell-based qHTS assay (AID 1963582; active = well fitted activation curve with a large enough effect in the signal ratio in the repeat runs, not every such curve was filed as active; the % refers to the signal ratio). In a few lines: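 Fluorescence intensity read-out of a beta-lactamase reporter under a p53 response element. Cells were exposed to DMSO-dissolved compounds for 16 h at 37 C, then developed with FRET substrate for 2 h at RT.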
For experiment [10], the target named is 5-hydroxytryptamine receptor 2A (Homo sapiens) (UniProt P28223). The experiment in a line: 5-hydroxytryptamine receptor 2A (HTR2A) small molecule antagonists, cell-based qHTS assay (AID 1963586). Also: nearly all actives have a fitted effect of over 45% in size. Put shortly: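 CHO cells stably expressing human HTR2A were plated for 18 h at 37 C, then loaded with calcium dye for 1 h. Compounds were preincubated 5 min at room temperature before DOI (4 nM solution) was added. Kinetic fluorescence was read for 3 min.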

Experiment [11] has the same target. The experiment in a line: 5-hydroxytryptamine receptor 2A (HTR2A) small molecule agonists, cell-based qHTS assay (AID 1963587). Also: nearly all actives have a fitted effect of over 30% in size. Put shortly:
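Kinetic calcium-flux fluorescence (2 min, 1 sec intervals) after compound addition in agonist mode. HTR2A-CHO cells were cultured 18 h, then dye-loaded 1 h at 37 C.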

Experiment [12] addresses Muscarinic acetylcholine receptor M1 (Homo sapiens) (UniProt P11229). The experiment in a line: Cholinergic receptor muscarinic 1 (CHRM1) small molecule antagonists, cell-based qHTS assay (AID 1963588). Also: nearly all actives have a fitted effect of over 40% in size. Put shortly:
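Compounds were tested at 15 concentrations in three independent runs. Dye-loaded CHRM1-CHO cells were exposed 5 min at room temperature before stimulation by acetylcholine added at 50nM. Intracellular calcium was read kinetically on FDSS for 3 min.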

The target is the same in experiment [13]. Kind of experiment: Cholinergic receptor muscarinic 1 (CHRM1) small molecule agonists, cell-based qHTS assay (AID 1963589). Also: nearly all actives have a fitted effect of over 35% in size. Put shortly:
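Calcium flux read-out: kinetic fluorescence at 1 sec intervals after pin-tool compound addition to dye-loaded CHRM1-CHO cells (human M1). Agonist mode; 15 concentrations tested in triplicate independent runs.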

A short description of experiment [14]: cAMP Responsive Elements (CRE) small molecule agonists, cell-based qHTS assay (AID 1963590). Put shortly:
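Beta-lactamase reporter readout: LiveBLAzer B/G FRET substrate, 2 h at room temperature, added after 3 h compound treatment of CRE-bla HEK 293T cells at 37 C/5% CO2.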

A short description of experiment [15]: cAMP Responsive Elements (CRE) small molecule antagonists, cell-based qHTS assay (AID 1963591; active = well fitted inhibition curve with a large enough effect in the signal ratio in the repeat runs, not every such curve was filed as active; the % refers to the signal ratio). In a few lines:
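HEK293T CRE-bla; 18 h preincubation; compound pin-transfer; NKH477 0.25 uM final, 3 h, 37 C; LiveBLAzer FRET substrate 2 h RT.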

The target in experiment [16] is Beta-2 adrenergic receptor (Homo sapiens) (UniProt P07550). The experiment in a line: Adrenergic beta2 receptor (ADRB2) small molecule antagonists, cell-based qHTS assay (AID 1963592). Also: series mostly up to about 92 µM; nearly all actives have a fitted effect of over 50% in size. In a few lines: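 Assay format: CHO-ADRB2 cells, 18-20hr seeding at 37C/5% CO2, then compound plus 1nM isoproterenol agonist mix for 0.5hr RT. Homogeneous time-resolved fluorescence cAMP detection after 1hr, expressed as 665/615 nm ratio.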

The target in experiment [17] is D(2) dopamine receptor (Homo sapiens) (UniProt P14416). The experiment in a line: Dopamine D2 receptor (DRD2) small molecule agonists, cell-based qHTS assay (AID 1963594). Also: nearly all actives have a fitted effect of over 35% in size. Put shortly: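 cAMP accumulation in DRD2-HEK293 cells measured by HTRF after 1 h detection; compounds added 10 min before NKH477 (200nM […]) forskolin-analogue stimulation, 30 min at room temperature, with Ro20-1724 present at 0.1 mM final.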

Experiment [18] shares this target. Kind of experiment: Dopamine D2 receptor (DRD2) small molecule antagonists, cell-based qHTS assay (AID 1963595; active = well fitted inhibition curve with a large enough effect in the signal ratio in the repeat runs, with a control signal flat; the % refers to the signal ratio). In a few lines:
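DRD2-HEK293; 0.1 mM Ro20-1724; cpd 10 min RT; NKH477 200 nM + quinpirole 12 nM, 30 min RT; HTRF cAMP (cAMP-d2/anti-cAMP cryptate), 665/620 nm ratio after 1 h.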

Experiment [19] is described as follows: p53 small molecule agonists, cell-based qHTS assay: qHTS cell viability counter screen (AID 1963581). Also: nearly all actives have a fitted effect of over 45% in size. Put shortly:
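Cytotoxicity read-out: ATP-based luminescence (CellTiter-Glo, 30 min RT) measured in the same wells as the p53 reporter assay, HCT-116 p53RE-bla cells, 16 h compound exposure at 37 C.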

Chain of Beta-2 adrenergic receptor (Homo sapiens) (P07550 whole entry, looked up): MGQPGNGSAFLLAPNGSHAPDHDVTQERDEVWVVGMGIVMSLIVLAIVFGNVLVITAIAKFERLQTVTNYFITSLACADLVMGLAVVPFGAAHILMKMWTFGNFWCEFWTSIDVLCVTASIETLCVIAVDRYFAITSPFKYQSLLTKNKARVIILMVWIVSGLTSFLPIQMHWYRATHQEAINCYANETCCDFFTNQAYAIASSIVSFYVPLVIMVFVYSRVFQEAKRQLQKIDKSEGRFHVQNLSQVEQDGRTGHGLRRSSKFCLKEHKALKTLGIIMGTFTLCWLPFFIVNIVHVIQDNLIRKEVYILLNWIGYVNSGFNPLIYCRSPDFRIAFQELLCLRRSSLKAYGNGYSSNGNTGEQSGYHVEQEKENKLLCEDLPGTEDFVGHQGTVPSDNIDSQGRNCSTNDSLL
Chain of 5-hydroxytryptamine receptor 2A (Homo sapiens) (P28223 whole entry, looked up): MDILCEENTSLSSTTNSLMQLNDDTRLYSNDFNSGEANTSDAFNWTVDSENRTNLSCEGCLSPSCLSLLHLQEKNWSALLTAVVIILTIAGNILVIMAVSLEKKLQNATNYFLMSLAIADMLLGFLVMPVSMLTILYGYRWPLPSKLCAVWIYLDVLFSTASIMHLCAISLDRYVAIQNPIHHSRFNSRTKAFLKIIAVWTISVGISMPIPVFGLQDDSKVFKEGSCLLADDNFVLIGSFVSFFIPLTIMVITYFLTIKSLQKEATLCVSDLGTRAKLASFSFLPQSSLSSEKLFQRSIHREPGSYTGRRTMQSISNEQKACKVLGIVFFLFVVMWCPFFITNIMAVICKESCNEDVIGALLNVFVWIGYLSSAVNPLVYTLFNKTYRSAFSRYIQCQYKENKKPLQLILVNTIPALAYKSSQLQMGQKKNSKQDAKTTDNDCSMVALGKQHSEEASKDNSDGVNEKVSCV
Chain of D(2) dopamine receptor (Homo sapiens) (P14416 whole entry, looked up): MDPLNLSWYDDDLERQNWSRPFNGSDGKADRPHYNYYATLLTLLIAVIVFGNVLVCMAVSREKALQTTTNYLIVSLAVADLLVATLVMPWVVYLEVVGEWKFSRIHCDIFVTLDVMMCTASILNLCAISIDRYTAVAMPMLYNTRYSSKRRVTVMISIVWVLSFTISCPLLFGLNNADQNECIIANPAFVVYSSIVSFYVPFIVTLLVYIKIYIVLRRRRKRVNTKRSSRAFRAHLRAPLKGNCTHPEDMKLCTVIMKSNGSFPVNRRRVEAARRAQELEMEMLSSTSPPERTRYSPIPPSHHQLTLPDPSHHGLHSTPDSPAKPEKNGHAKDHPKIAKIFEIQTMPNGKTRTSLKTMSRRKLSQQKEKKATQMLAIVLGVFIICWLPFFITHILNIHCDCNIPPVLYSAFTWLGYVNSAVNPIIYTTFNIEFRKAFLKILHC
Chain of Muscarinic acetylcholine receptor M1 (Homo sapiens) (P11229 whole entry, looked up): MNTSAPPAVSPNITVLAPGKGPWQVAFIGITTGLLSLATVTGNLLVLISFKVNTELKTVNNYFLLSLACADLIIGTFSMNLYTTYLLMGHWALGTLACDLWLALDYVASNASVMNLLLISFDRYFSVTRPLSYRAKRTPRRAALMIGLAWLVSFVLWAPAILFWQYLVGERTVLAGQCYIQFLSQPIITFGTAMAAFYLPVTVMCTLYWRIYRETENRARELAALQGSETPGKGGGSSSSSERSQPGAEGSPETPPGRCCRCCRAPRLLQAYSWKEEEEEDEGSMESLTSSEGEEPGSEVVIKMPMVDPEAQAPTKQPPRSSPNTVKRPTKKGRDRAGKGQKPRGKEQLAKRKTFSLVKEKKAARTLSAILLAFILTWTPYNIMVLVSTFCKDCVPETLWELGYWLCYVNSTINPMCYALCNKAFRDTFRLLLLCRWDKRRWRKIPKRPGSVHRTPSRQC
Chain of Gonadotropin-releasing hormone receptor (Homo sapiens) (P30968 whole entry, looked up): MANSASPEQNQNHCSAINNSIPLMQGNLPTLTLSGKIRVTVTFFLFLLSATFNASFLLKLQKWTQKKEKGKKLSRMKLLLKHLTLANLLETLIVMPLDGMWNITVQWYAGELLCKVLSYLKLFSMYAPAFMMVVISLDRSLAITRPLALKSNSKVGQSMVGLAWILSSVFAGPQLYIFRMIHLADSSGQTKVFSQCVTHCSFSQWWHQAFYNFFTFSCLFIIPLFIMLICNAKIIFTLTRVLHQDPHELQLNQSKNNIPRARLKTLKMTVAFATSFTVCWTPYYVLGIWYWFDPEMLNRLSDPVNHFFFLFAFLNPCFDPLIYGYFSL

For `CCNC(=O)NCCCOc1cccc(CN2CCCCC2)c1`, the Potency entry in experiment [1], in experiment [2], in [3], in experiment [5], in experiment [6] and in [7] was “inactive” in each case. For the same compound, the Potency entry in [8], in experiment [9], in [10], in experiment [11], in [12] and in experiment [13] was “inactive” throughout. In addition, the Potency entry in [14], in experiment [15], in [16], in experiment [17] and in experiment [18] was “inactive” in each case. The result in experiment [4] was inactive.

Turning to `C[C@@H]1C[C@H]2[C@@H]3CCC4=CC(=O)C=C[C@]4(C)[C@@]3(F)[C@@H](O)C[C@]2(C)[C@H]1C(=O)CO`, the Potency entry in experiment [1], in experiment [2], in [3], in experiment [5], in experiment [6] and in experiment [7] was “inactive” throughout. Further, the Potency entry in experiment [8], in experiment [19], in experiment [9], in experiment [14], in experiment [15] and in [16] was “inactive” each time. The Potency entry in experiment [18] was “inactive”. The outcome in [4] was inactive.

In the case of `CCC1C(=O)OCC1Cc1cncn1C` (stereo not given), the Potency entry in [1], in [2], in [3], in experiment [5], in [6] and in experiment [7] was “inactive” each time. Moreover, the Potency result in experiment [8], in [9], in [10], in experiment [11], in experiment [14] and in experiment [15] was “inactive” throughout. Moreover, the Potency result in experiment [16], in experiment [17] and in [18] was “inactive” throughout. Moreover, the outcome in experiment [4] was inactive.

For the compound `CCCCOCCOC(=O)COc1ccc(Cl)cc1Cl`, the Potency result in experiment [1], in [2], in experiment [3], in experiment [5], in [6] and in [7] was “inactive” in each case. For the same compound, the Potency entry in [8], in experiment [19], in experiment [9], in experiment [11], in experiment [13] and in [16] was “inactive” in each case. The Potency result in experiment [17] and in [18] was “inactive” each time. Besides, in experiment [4], the result was inactive.

As for `CCc1cccc(C)c1N(C(=O)C(=O)O)C(C)COC` (stereo not given), the Potency result in experiment [1], in experiment [2], in experiment [3], in experiment [5], in experiment [6] and in experiment [7] was “inactive” in each case. Also, the Potency entry in experiment [8], in experiment [9], in [10], in experiment [12], in experiment [13] and in experiment [14] was “inactive” in each case. Moreover, the Potency entry in experiment [16], in experiment [17] and in experiment [18] was “inactive” in each case. In addition, the result in [4] was inactive.

For `CC(C)C(=O)OC/C=C/c1ccccc1`, the Potency result in experiment [1], in experiment [2], in [3], in experiment [5], in experiment [6] and in experiment [7] was “inactive” in each case. For the same compound, the Potency entry in experiment [8], in experiment [9], in experiment [10], in experiment [11], in experiment [12] and in experiment [13] was “inactive” each time. The Potency entry in experiment [16] and in [18] was “inactive” each time. Also, the result in experiment [4] was inactive.

On to `O=C(c1ccccc1)c1ccc(Cl)cc1`, for which the Potency entry in experiment [1], in [3], in [5], in experiment [6], in experiment [7] and in [8] was “inactive” in each case. In addition, the Potency result in experiment [19], in experiment [11], in experiment [12], in experiment [13], in [15] and in experiment [16] was “inactive” in each case. Also, the Potency result in experiment [17] and in experiment [18] was “inactive” each time. The Potency in experiment [2] was 61.1 µM (active). The outcome in experiment [4] was inactive.
